The subject of assay [1] is Plasmodium falciparum Sir2 (PF13_0152, Sir2A). In words: Plasmodium falciparum Sir2A binding compounds – biochemical, small-molecule microarray, 635 nm fluorescence, primary screen (AID 1098).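 Also: score merges spot fluorescence intensity with its signal-to-noise ratio.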 The conditions noted are these: fluorescence 635 nm, higher = more signal.
A short description of assay [2]: probe aDKK1 binding to arrayed compounds – biochemical, biotinylated probe, 635/667 nm fluorescence, primary screen (AID 1099).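 Also: score merges 667nm spot fluorescence with signal to noise across triplicate slides.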 The conditions noted are these: small-molecule microarray, higher = more signal.
Assay [3] is described as follows: probe aCHRDL2 binding to arrayed compounds – biochemical, biotinylated probe, 635/667 nm fluorescence, primary screen (AID 1100). The conditions noted are these: small-molecule microarray, higher = more signal.
Assay [4] is described as follows: change in splice reporter luminescence, either direction, cell-based, HEK293, spliceosome inhibition project, primary screen (AID 1101).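 Also: HEK293 cells carrying a splicing-competent luciferase reporter gene; test concentration not given here.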 The conditions noted are these: HEK293 splicing luciferase reporter, 24 h, higher = more signal, called active from +8 up or from −8 down.
Assay [5] concerns the target Fibroblast growth factor 10 (Homo sapiens) (UniProt O15520). In words: compounds binding fibroblast growth factor 10 – biochemical, small-molecule microarray, 635 nm fluorescence, primary screen (AID 1102). The conditions noted are these: FGF10 binding, fluorescence 635 nm, higher = more signal.
Assay [6] relates to glycogen synthase kinase-3 (GSK3A per assay name; protocol says GSK3B). Description: compounds binding glycogen synthase kinase-3 – biochemical, small-molecule microarray, 635 nm fluorescence, GSK3A, primary screen (AID 1103). Also: the record names both GSK3A and GSK3B. The conditions noted are these: fluorescence 635 nm, higher = more signal.
Assay [7] addresses Epidermal growth factor receptor (Homo sapiens) (UniProt P00533). Description: compounds binding epidermal growth factor receptor – biochemical, small-molecule microarray, 635 nm fluorescence, primary screen (AID 1104).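 Also: score merges 667 nm emission intensity with spot signal to noise over triplicate slides.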 The conditions noted are these: EGFR binding, higher = more signal.
The target of assay [8] is Follistatin-related protein 3 (Homo sapiens) (UniProt O95633). In words: compounds binding follistatin-related protein 3 – biochemical, small-molecule microarray, 635 nm fluorescence, primary screen (AID 1105).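 Also: score merges emission near 667 nm and signal to noise per printed spot across three slides.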 The conditions noted are these: FSTL3 binding, higher = more signal.
The target of assay [9] is Dickkopf-related protein 1 (Homo sapiens) (UniProt O94907). Description: small molecules binding DKK1 protein – biochemical, small-molecule microarray, 635 nm fluorescence scan, primary screen (AID 1106).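 Also: score merges emission near 667 nm with signal to noise over three replicate slides.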 The conditions noted are these: higher = more signal.
The test system of assay [10] is Inhibin beta A chain (activin A). In words: small molecules binding activin A – biochemical, small-molecule microarray, 635 nm fluorescence scan, primary screen (AID 1107).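 Also: mouse activin A protein probed at 4.33 µg/mL on printed slides; score merges bound-protein fluorescence near 667 nm with spot signal-to-noise.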 The conditions noted are these: INHBA, higher = more signal.
Assay [11] has as its system Human papillomavirus type 1a protein E7 (residues 44-93). In words: small molecules binding HPV E7 44-93 – biochemical, small-molecule microarray, residues 44-93, 635 nm fluorescence, primary screen (AID 1108).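 Also: E7 fragment applied at 1 µg/mL in TBST for 1 h at 4 C; score combines spot fluorescence with its signal to noise ratio.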 The conditions noted are these: fluorescence 635 nm, higher = more signal.
Assay [12] in a line: hepatitis C replication reporter changes, two-sided – Huh7 cells, luciferase reporter, HCV replication inhibitor project, primary screen (AID 1109).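 Also: huh7 hepatoma cells harbouring a luciferase neomycin HCV replicon reporter; luciferase luminescence as measure of HCV replicon replication; test concentration not given here.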 The conditions noted are these: Huh7 HCV replicon luciferase reporter, 48 h; higher = more signal.
Assay [13] deals with Left-right determination factor 2 (Homo sapiens) (UniProt O00292). Description: small molecules binding LEFTY2 protein – biochemical, small-molecule microarray, 635 nm fluorescence scan, primary screen (AID 1110). The conditions noted are these: higher = more signal.
Assay [14] addresses Calmodulin-1 (Homo sapiens) (UniProt P0DP23). Description: small molecules binding calmodulin-1 with EGTA – biochemical, small-molecule microarray, Cy5-labelled CALM1, profiling panel (AID 1111).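 Also: labelled calmodulin applied in Tris saline Tween buffer holding calcium plus EGTA and DTT.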 The conditions noted are these: Cy5-CALM1 binding fluorescence, higher = more signal.
For assay [15] the target is unchanged. In words: small molecules binding Ca-loaded calmodulin-1 – biochemical, small-molecule microarray, Cy5-labelled CALM1, plus calcium, artefact control for SMM control-protein annotation, profiling panel (AID 1112).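 Also: score merges spot fluorescence with signal to noise from triplicate slides.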 The conditions noted are these: Cy5-CALM1 binding fluorescence, higher = more signal.
The nature of assay [16]: probe aWnt5a binding to arrayed compounds – biochemical, biotinylated probe, 635/667 nm fluorescence, primary screen (AID 1113).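 Also: score merges 667 nm fluorescence intensity with signal-to-noise per printed feature.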 The conditions noted are these: small-molecule microarray, higher = more signal.
A short description of assay [17]: probe aShh binding to arrayed compounds – biochemical, biotinylated probe, 635/667 nm fluorescence, primary screen (AID 1114).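 Also: probe is biotin-labelled aShh protein from a stem cell growth factor screen; measures binding of labelled protein to compounds printed on the slide; score merges feature fluorescence at 667 nm with signal-to-noise.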 The conditions noted are these: small-molecule microarray, higher = more signal.
Assay [18] in a line: probe aNog binding to arrayed compounds – biochemical, biotinylated probe, 635/667 nm fluorescence, primary screen (AID 1115).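 Also: probe is biotinylated aNog protein used at 0.15 µg/mL for 1 h at 4 C; z-score combines 667 nm fluorescence of each spot with its signal to noise.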 The conditions noted are these: small-molecule microarray, higher = more signal.
The target in assay [19] is Torsin-1A-interacting protein 1 (Homo sapiens) (UniProt Q5JTV8). In words: compound microarray binding of lysate hLAP1 – cell lysate, small-molecule microarray, COS7 lysate, 635/667 nm fluorescence, primary screen (AID 1116). The conditions noted are these: 635 nm fluorescence, higher = more signal.
The target of assay [20] is Alpha-bungarotoxin (Bungarus multicinctus) (UniProt P60615). In words: compounds binding labelled alpha-BTX control protein – biochemical, small-molecule microarray, Alexa647 label, 635/667 nm fluorescence, artefact control for SMM control protein annotation, profiling panel (AID 1117). The conditions noted are these: alpha-BTX-A647 binding fluorescence, higher = more signal.

The structures appear in SMILES notation. Calls of active or inactive are those of the source.

Chain of Dickkopf-related protein 1 (Homo sapiens) (O94907 whole entry, looked up): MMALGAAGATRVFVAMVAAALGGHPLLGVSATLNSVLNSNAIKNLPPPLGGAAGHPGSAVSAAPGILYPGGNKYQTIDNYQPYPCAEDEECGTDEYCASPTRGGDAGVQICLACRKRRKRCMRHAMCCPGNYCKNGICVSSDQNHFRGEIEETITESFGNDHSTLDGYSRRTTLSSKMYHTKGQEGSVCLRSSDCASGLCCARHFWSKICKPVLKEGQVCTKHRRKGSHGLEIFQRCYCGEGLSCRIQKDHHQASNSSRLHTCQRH
Chain of Left-right determination factor 2 (Homo sapiens) (O00292 whole entry, looked up): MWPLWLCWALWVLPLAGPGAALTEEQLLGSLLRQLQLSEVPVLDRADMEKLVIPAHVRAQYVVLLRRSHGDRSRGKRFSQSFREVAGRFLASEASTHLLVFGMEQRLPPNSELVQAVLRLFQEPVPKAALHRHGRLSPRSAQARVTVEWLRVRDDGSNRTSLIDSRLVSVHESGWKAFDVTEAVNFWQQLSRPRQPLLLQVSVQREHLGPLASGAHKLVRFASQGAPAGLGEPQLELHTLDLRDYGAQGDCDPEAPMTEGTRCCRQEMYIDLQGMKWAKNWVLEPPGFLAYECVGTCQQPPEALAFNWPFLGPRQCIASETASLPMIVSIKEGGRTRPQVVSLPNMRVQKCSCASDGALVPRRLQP
Chain of Epidermal growth factor receptor (Homo sapiens) (P00533 whole entry, looked up): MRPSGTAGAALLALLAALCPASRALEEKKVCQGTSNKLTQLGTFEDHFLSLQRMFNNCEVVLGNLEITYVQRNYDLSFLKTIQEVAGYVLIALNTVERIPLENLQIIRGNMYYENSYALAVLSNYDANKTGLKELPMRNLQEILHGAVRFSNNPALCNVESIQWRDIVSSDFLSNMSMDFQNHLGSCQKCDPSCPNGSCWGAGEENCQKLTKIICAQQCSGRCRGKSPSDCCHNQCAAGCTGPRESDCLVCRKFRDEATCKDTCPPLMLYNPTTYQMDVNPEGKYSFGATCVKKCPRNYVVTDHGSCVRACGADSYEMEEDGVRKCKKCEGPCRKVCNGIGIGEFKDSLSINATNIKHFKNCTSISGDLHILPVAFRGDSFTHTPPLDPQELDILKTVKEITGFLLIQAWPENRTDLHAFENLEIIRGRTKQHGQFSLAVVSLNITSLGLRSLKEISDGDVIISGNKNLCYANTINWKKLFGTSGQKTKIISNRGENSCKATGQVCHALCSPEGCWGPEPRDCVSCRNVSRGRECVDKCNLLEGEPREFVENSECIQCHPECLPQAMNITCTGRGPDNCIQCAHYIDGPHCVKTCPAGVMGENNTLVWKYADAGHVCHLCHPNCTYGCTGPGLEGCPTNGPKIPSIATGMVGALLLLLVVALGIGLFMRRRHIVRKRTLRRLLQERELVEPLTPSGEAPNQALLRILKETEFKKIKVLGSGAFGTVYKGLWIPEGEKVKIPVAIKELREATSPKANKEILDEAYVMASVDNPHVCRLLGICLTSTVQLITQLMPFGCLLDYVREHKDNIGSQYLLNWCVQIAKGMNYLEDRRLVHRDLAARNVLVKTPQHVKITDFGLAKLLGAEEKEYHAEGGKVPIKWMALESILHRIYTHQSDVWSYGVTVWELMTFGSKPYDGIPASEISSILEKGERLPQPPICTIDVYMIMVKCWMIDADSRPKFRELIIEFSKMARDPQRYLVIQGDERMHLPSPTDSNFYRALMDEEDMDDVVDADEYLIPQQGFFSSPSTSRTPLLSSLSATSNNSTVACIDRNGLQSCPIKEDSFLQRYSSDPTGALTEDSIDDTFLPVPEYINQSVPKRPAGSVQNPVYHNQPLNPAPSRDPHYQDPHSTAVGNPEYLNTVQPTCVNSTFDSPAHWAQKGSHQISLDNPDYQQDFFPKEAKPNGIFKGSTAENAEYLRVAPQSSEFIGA
Chain of Alpha-bungarotoxin (Bungarus multicinctus) (P60615 whole entry, looked up): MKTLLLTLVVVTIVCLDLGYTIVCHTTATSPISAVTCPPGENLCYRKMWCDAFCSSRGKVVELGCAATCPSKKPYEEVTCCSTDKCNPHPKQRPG
Chain of Follistatin-related protein 3 (Homo sapiens) (O95633 whole entry, looked up): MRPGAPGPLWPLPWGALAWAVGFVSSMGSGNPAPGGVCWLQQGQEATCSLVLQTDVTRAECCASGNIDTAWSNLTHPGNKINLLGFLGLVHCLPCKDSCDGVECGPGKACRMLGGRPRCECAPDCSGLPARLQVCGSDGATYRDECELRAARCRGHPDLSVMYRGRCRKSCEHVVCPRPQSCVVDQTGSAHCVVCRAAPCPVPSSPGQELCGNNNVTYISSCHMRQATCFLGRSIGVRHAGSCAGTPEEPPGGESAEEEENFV
Chain of Fibroblast growth factor 10 (Homo sapiens) (O15520 whole entry, looked up): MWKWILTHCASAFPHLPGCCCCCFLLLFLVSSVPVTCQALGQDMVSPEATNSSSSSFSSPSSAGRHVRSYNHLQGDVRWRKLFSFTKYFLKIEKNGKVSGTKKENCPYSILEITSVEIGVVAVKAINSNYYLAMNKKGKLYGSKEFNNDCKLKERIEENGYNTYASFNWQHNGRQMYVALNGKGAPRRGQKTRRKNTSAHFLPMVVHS
Chain of Torsin-1A-interacting protein 1 (Homo sapiens) (Q5JTV8 whole entry, looked up): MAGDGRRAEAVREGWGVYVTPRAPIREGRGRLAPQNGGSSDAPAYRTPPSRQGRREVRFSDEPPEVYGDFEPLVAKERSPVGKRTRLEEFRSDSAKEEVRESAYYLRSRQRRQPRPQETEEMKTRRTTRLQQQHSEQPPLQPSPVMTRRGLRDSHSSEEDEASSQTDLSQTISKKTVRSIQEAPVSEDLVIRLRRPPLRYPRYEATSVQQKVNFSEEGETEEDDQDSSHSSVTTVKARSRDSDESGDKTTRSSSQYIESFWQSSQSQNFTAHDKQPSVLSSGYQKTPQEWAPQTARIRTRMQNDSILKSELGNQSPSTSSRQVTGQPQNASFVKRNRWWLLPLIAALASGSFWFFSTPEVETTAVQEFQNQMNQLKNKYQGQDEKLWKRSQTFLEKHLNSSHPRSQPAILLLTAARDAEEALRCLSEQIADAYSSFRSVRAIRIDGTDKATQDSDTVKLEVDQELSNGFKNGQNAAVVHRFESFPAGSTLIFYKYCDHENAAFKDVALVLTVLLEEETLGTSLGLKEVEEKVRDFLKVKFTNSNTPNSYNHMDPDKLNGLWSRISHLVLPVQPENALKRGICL

Consider `COCCOC(=O)N1C(=O)[C@@]2(c3cc(C#CC4=CCCCC4)ccc31)[C@H](C(=O)N1CCN(c3ncccn3)CC1)[C@H]1C(=O)O[C@H](c3ccccc3)[C@H](c3ccccc3)N1[C@@H]2c1ccc(O)cc1`, for which the composite z-score worked out at 0.827 in assay [1]; 0.646 in assay [2]; 0.509 in [3]; 0.664 in assay [5]; 1.27 in assay [6]; 0.466 in assay [7]. The composite z-score amounted to 1.14 in [8]; 0.496 in assay [9]; 0.275 in [10]; 0.683 in assay [11]; 0.557 in assay [13]; 0.951 in assay [14]. Further, the composite z-score in [15] is 0.727; in assay [16], -0.0685; in assay [17], 0.258; in [18] it was 0.0234; in [19], 1.28; in [20], 1.45. Moreover, the figures for the z-score in [4] and in [12] were 0.345 (inactive) and -1.46, respectively.
With `COc1cc2c(cc1OC)CN(C(=O)[C@H]1[C@@H]3C(=O)O[C@@H](c4ccccc4)[C@@H](c4ccccc4)N3[C@@H](c3ccc(OCCO)cc3)[C@]13C(=O)Nc1ccc(C#CCCO)cc13)CC2`, the composite z-score was 0.903 in [1]; -0.269 in assay [2]; 0.33 in [3]; 1.4 in assay [5]; 1.29 in [6]; 0.292 in [7]. The composite z-score in assay [8] came out at 1.37; in [9], 0.167; in assay [10], 0.813; in assay [11] it was 1.43; in assay [13], 0.509; in [14], 1.23. For the same molecule, the composite z-score is 0.642 in assay [15]; 0.0668 in assay [16]; -0.0146 in assay [17]; 0.033 in assay [18]; 1.02 in assay [19]; 1.72 in assay [20]. Also, the z-score is -0.296 (inactive) in [4] and -0.563 in assay [12].
As to `Cc1ccc(S[C@]2(C(=O)NCc3ccccc3)CC(=O)N(C(C)C)[C@@H]2c2ccc(CO)cc2I)cc1`, the composite z-score in assay [1] is 0.169; in [2], 0.378; in assay [3] it was 1.16; in assay [5], -0.991; in assay [6] it was -0.687; in assay [7], -0.474. The composite z-score is -1.04 in assay [8]; -1.67 in assay [9]; 0.929 in assay [10]; 1.34 in assay [11]; -1.26 in assay [13]; 0.436 in assay [14]. In addition, the composite z-score was 0.475 in assay [15]; -0.243 in [16]; -0.229 in assay [17]; 0.962 in assay [18]; 0.877 in assay [19]; -0.613 in [20]. The results for the z-score in assay [4] and in assay [12] were 0.0407 (inactive) and -1.52, respectively.
Consider `[N-]=[N+]=NCc1ccccc1C[C@@]1(C(=O)NCCN2CCOCC2)N=C(c2ccc(OCCCO)cc2)O[C@@H]1c1ccccc1N=[N+]=[N-]`, for which the composite z-score was 1.15 in assay [1]; 0.75 in assay [2]; 0.45 in assay [3]; 0.778 in assay [5]; 1.08 in assay [6]; 0.283 in assay [7]. In addition, the composite z-score in assay [8] is 0.325; in assay [9], -0.194; in [10], 0.822; in assay [11] it was 1.4; in assay [13], -0.429; in [14] it was 1.16. For the same molecule, the composite z-score in assay [15] amounted to 0.415; in assay [16] it was 0.168; in assay [17] it was 0.0141; in [18], 0.78; in assay [19], 0.948; in assay [20] it was 1.89. Besides, the z-score in [4] is -1.7 (inactive); in [12] it was -3.07.
For `CCCCN1CC=CC23O[C@@H]4/C=C\CCC(C)OC(=O)C4[C@H]2C(=O)N(CCCCCCO)[C@@H]3C1=O` (stereo not given in full), the composite z-score in assay [1] is 0.906; in assay [2], -0.264; in assay [3] it was 0.402; in assay [5], 0.107; in [6] it was -0.782; in assay [7] it was -0.63. The composite z-score in assay [8] is -1.04; in [9] it was -0.842; in assay [10], 0.703; in assay [11], 0.111; in assay [13], -0.567; in assay [14] it was 0.119. The composite z-score is 0.282 in assay [15]; 0.0321 in assay [16]; -0.0709 in [17]; -0.168 in assay [18]; 1.47 in assay [19]; -0.637 in assay [20]. The z-score is 0.142 (inactive) in assay [4] and -0.0691 in assay [12].
In the case of `O=C(CS)NCCCCCCNC(=O)[C@@H]1C[C@@H]2C(=O)N3CCC[C@H]3C(=O)N2[C@@H]1c1cccc(OCCO)c1`, the composite z-score in assay [1] was found to be 1.62; in assay [2] it was 0.0302; in assay [3], 0.396; in assay [5] it was 0.964; in [6], 0.896; in [7] it was 0.559. Also, the composite z-score in [8] is 0.704; in assay [9], 0.426; in assay [10], 0.653; in [11], 1.41; in assay [13], 0.289; in assay [14] it was 1.49. In addition, the composite z-score in [15] is 0.36; in assay [16], 0.206; in assay [17], -0.0866; in assay [18], 0.0482; in assay [19], 1.41; in assay [20], 2.16. The z-score in assay [4] was -1.77 (inactive); in [12], 0.0871.
For `C=CCN1Cc2ccccc2C[C@@]2(N=C(c3ccc(OCCCO)cc3)O[C@H]2c2ccccc2)C1=O`, the composite z-score was determined as 0.907 in [1]; 0.189 in assay [2]; 0.512 in [3]; 1.17 in assay [5]; 1.26 in [6]; 0.147 in assay [7]. Also, the composite z-score in assay [8] was 0.363; in [9], 0.0968; in assay [10], 1.03; in assay [11] it was 1.46; in [13], 0.473; in [14], 2.97. Further, the composite z-score in assay [15] was -0.398; in [16] it was 0.0873; in assay [17] it was 0.19; in assay [18], -0.179; in [19] it was 1.2; in [20], 1.15. Besides, the z-score in assay [4] is 6.55 (inactive); in assay [12] it was -3.08.

Values taken from PubChem BioAssay.
